Sampled rows, rich in hits. Any-hit rate of the full collection: about 12%.
JMJD2A Tudor: inhibitors of human JMJD2A Tudor domain. Potency, µM (top dose mostly 114 µM), most hits filed as inhibitors. AID 504339. O75164. 4.4% of 390,000 active. AlphaScreen JMJD2A-Tudor / H3K4me3 peptide binding; further: nearly all actives have a fitted effect of over 50% in size
BAZ2B inh: BAZ2B (human) inhibition. Q9UIF8. AlphaScreen BAZ2B-H3K14Ac peptide displacement. Potency, µM (highest dose often 114 µM), most hits filed as inhibitors. 4.4% of 360,000 active. AID 504333; further: nearly all actives have a fitted effect of over 60% in size
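BAZ2B (50 nM) with biotin-H3(5-23)K14Ac peptide (50 nM) in PBS pH 7.4, 0.01% Tween-20, preformed 30 min, then compound 30 min at room temperature; top concentration 110uM. AlphaScreen streptavidin donor/nickel chelate acceptor beads (10 ug/mL final), 20 min dark, signal read.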
HP1b binding inh: HP1-beta chromodomain-methylated histone interaction inhibition | AlphaScreen HP1-beta / biotin-H3K9me3 peptide binding | 0.56% of 390,000 active | P83916 | Potency, µM (series often up to 114 µM), usual class: inhibitors; further: nearly all actives have a fitted effect of over 70% in size
Target sequence (P83916 whole entry, looked up): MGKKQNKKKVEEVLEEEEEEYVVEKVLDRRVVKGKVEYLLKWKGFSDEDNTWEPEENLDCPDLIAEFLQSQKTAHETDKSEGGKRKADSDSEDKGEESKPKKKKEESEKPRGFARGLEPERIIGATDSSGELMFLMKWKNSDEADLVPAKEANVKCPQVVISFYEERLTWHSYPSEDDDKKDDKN
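Compound inhibition of the preformed complex between 50 nM HP1-beta and 50 nM biotinylated H3K9me3 peptide was read by AlphaScreen. Buffer was PBS pH 7.4 with 0.01% Tween-20. Incubations ran 30 min at room temperature, with 10 ug/mL donor/acceptor beads.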
Sfp PPTase inh: Sfp phosphopantetheinyl transferase inhibition; AID 1490; Q9F4F7; 3.5% of 310,000 active; Biochemical Sfp PPTase activity, qHTS; Potency, µM, most hits filed as inhibitors;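 further: the enzyme is Sfp with the accession as filed and its product quenches rhodamine fluorescence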
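With Hepes-Na pH 7.6 buffer containing 10 mM MgCl2, Sfp (15 nM) modified BHQ-2-YbbR (12.5 uM) using rhodamine-CoA (5 uM). Two reads 30 minutes apart at 525/598 nm yielded each well's rate.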
G9a inh: blocks human histone lysine methyltransferase G9a; Q96KQ7; G9a H3K9 monomethylation, AlphaScreen, 2 h; Potency, µM (titrated, usually from 102 µM), hits mostly inhibitors; 8.8% of 350,000 active; further: nearly all actives have a fitted effect of over 75% in size
Target sequence (Q96KQ7 913-1193 limits assumed): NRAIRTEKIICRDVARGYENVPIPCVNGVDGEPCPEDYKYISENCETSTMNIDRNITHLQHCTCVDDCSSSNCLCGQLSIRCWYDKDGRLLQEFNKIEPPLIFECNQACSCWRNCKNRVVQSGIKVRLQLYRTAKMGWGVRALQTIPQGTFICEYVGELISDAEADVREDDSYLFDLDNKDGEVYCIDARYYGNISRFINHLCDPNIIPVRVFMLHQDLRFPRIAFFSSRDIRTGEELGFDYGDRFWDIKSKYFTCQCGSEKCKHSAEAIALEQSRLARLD
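Compounds were preincubated with 20 nM G9a for 15 min, after which biotinylated H3K9 peptide (500 nM) and SAM (20 uM) started a 2 h room-temperature reaction. Monomethylated product was quantified by antibody-based AlphaScreen chemiluminescence.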
Numbers stand for hits; 0 = inactive; ? = inconclusive; - = no result shown; ! = not active in a repeat; [ ] = dose if it differs, or a comment. The call rests on the fitted dose curve; in most records, active means well fitted curve in the direction sought with a large enough effect; inconclusive means small, poorly fitted or top-dose-only effect, or another doubt; inactive means no such curve, though single readings can be large; an effect the other way counts as inactive or inconclusive.

SMILES	JMJD2A Tudor	BAZ2B inh	HP1b binding inh	Sfp PPTase inh	G9a inh
Cc1ccccc1NS(=O)(=O)c1cc(OCC(N)=O)c(C)cc1Cl	0	0	0	0	0
O=C(NCCC(=O)N1CCN(c2ccccc2O)CC1)c1ccc(Cl)cc1	0	0	0	-	50µM
O=c1cc(Cc2nnc(SCc3ccccc3)n2-c2ccc(Cl)cc2)[nH]c(=O)[nH]1	0	-	0	0	0
COc1ccccc1C(=O)Nc1cc(Cl)ccc1O	0	0	0	0	56µM
O=C(NCCCn1ccnc1)C(=O)NC1CCCCC1	0	0	0	0	0
CC(C)Cn1c(-c2ccc(F)cc2)n[nH]c1=S	7.9µM	0	?	0	?
COc1ccc(CN(C)CCc2ccccn2)c(OC)c1OC	1µM	28µM	?	?	0[2.33 µM]
O=C(Cc1ccc(Cl)cc1)NCC(=O)N1CCN(c2ccccc2)CC1	0	0	0	0	0
COc1ccc(/C=N/Nc2nc(C(=O)O)cs2)cc1	?	44.7µM	0	?	39.8µM
O=C(CCC(=O)N1CCN(c2ccc(O)cc2)CC1)c1cccs1	0	0	0	25.1µM	12.6µM
O=S(=O)(c1cccc2cccnc12)N1CCCCC1	0	0	0	0	-
COc1ccc(-c2nnc(SC(C)C(=O)Nc3cccc(Cl)c3)o2)cc1 (centres undefined)	0	-	0	0	0
CCn1c(SCc2ccccc2)nnc1C1CCN(S(=O)(=O)c2ccc(OC)cc2)CC1	0	0	0	0	-
COc1ccccc1/C=C/C=N/n1c(-c2ccco2)n[nH]c1=S	28µM	?	0	?	1.3µM
O=C(NCC1CCCO1)c1ccc2c(c1)C(=O)N(c1cccc([N+](=O)[O-])c1)C2=O (centres undefined)	0	0	0	0	0
CCCCN1CCCc2cc(CN(CCCN3CCOCC3)C(=O)Nc3ccc(OCC)cc3)ccc21	13µM	0	?	-	?
CCOc1ccc(-c2c(C)sc3nc[nH]c(=O)c23)cc1	89.1µM	0	0	0	0
COc1ccc(C)cc1NC(=O)c1oc2ccc(S(=O)(=O)N3CCCCC3)cc2c1C	0	0	0	-	0
Clc1ccc(SCCOCCN2CCc3ccccc3C2)cc1	0	0	0	0	0
CC(C)C[C@@H](CN)NC(=O)c1nc[nH]c1C(=O)N[C@@H](C)C(=O)CNC[C@H](C)NC(=O)c1nc[nH]c1C(=O)N[C@@H](CC(C)C)C(=O)O	50µM	-	0	-	-
COC(=O)c1ccccc1NC(=O)CC(NCc1ccccc1)C(=O)O (centres undefined)	28µM	-	0	-	-
COc1cc(/C=N/NC(=O)CCN2CCN(C(c3ccccc3)c3ccccc3)CC2)ccc1O	?	?	0	?	79µM
Cc1ccc2nsnc2c1NC(=O)c1cncc(Br)c1	0	0	0	0	56µM
CC(NCCC(c1ccccc1)c1ccccc1)c1ccccc1 (centres undefined)	0	0	0	25µM!	?
COc1ccc(S(=O)(=O)NCC(c2ccc(N(C)C)cc2)N2CCCC2)cc1F (centres undefined)	0	0	0	-	0[12.7 µM]
SMILES	JMJD2A Tudor	BAZ2B inh	HP1b binding inh	Sfp PPTase inh	G9a inh
CC(C)=CCc1c2c(c3occ(-c4ccc(O)cc4)c(=O)c3c1O)C=CC(C)(C)O2	?	?	0	0	20µM!
CN1CCN(C2=C(NS(=O)(=O)c3cccs3)C(=O)c3ccccc3C2=O)CC1	0	0	0	0	?
CN1c2ccc([N+](=O)[O-])cc2N(C)C1(C)c1ccccc1 (centres undefined)	10µM	8.9µM	10µM	?	-
C[C@@H]1NC(=O)c2cc([N+](=O)[O-])cc(I)c2OCC[C@@H](C(=O)NC(CC(=O)O)C(N)=O)NC(=O)[C@H](CC(N)=O)NC1=O (some centres undefined)	?	?	0	?	25.1µM
CCn1c(C2CCN(S(=O)(=O)c3ccc(OC)cc3)CC2)n[nH]c1=S	6.3µM	0	0	0	14µM
O=C(Nc1ccc(NC(=O)c2cccc([N+](=O)[O-])c2)cc1)c1cccc([N+](=O)[O-])c1	0	0	0	0	0[0.501 µM]
CC(C)Nc1nc(SCC(N)=O)nc(N2CCOCC2)n1	0	0	0	0	0
COc1cccc(S(=O)(=O)Nc2ccc(C(=O)NCc3ccco3)cc2)c1	0	0	0	0	0
COCCn1cc(C(=O)c2ccccc2OCC(=O)Nc2cc(C)on2)cc(C#N)c1=O	0	0	0	0	0[12.7 µM]
O=C(N/N=C/c1ccc2c(c1)OCO2)c1ccc2c(c1)OCCO2	0	0	0	0	0
O=C(O)CCCNC(=O)/C=C/c1ccco1	7.9µM	13µM	35µM	13µM	-
CCN(CC)CCN(CC(=O)N(C1CCCCC1)C1CCCCC1)C(=O)c1cccnc1	0	?	0	0	50.1µM
Cc1ccc(-n2cccc2/C=C2\C(=N)N3N=C(c4ccco4)SC3=NC2=O)cc1	?	35µM	0	0	10µM
OC[C@H]1NC[C@@H](O)[C@@H](O)[C@@H]1O	-	-	-	0	-
c1ccc(-c2ccc(-c3ccccc3)[nH]2)cc1	?	-	0	-	-
Cc1ccccc1C(=O)Nc1nc(=S)ss1	?	0	0	22µM	13µM
CCCCN(C)C(=O)Cn1c(C2CC(=O)N(c3ccc(C)cc3)C2)nc2ccccc21 (centres undefined)	0	0	0	-	?
CCCCCn1c(=O)c(C(=O)c2ccccc2)nc2ccccc21	0	0	0	0	0
COc1cc(CNc2ccc(N3CCOCC3)cc2)ccc1OCC(=O)NC(C)(C)C	?	0	0	0	-
CC(=O)Nc1ccc(NC(=O)c2ccc(Cl)nc2)cc1	0	0	0	0	-
Cc1cccc(NC(=O)CCc2nc3sc4c(c3c(=O)[nH]2)CCCC4)c1	0	0	0	-	0
CCCn1c(=O)c2[nH]c(-c3ccc(S(=O)(=O)O)cc3)nc2n(CCC)c1=O	0	0	0	-	21.2µM!
C[C@@H]1CC=C[C@@H]2[C@H]1C(=O)N(Cc1ccccc1)[C@H]2c1cccc(Br)c1	0	-	0	0	0
COc1ccccc1-c1ccc(/C=C2\C=CC(=O)O2)o1	?	50µM	0	?	?
COc1ccc([C@]23Cc4cc(OC)c(OC)cc4C(O2)c2c(cc(C)n(Cc4ccccc4)c2=O)O3)cc1	-	11µM	-	0	0[2.33 µM]
SMILES	JMJD2A Tudor	BAZ2B inh	HP1b binding inh	Sfp PPTase inh	G9a inh
CCc1c2ccccc2nn1-c1ccccc1C(=O)C(C)=O	0	0	0	0	0
O=C1NC(=O)/C(=C\c2ccc(N3CCOCC3)o2)N1	0	0	0	18µM	25µM
CCN(CC(=O)Nc1ccc2c(c1)OCCO2)Cc1cc(=O)n2ccsc2n1	0	0	0	0	0
Cc1cccc[n+]1C1C(c2ccc([N+](=O)[O-])cc2)C(C#N)=C(C(=C=[N-])C#N)NC1(O)C1CC1 (centres undefined)	0	0	0	0	0
COc1cccc(-c2noc(-c3ccoc3C)n2)c1	0	0	0	0	0
Cc1nn(S(=O)(=O)c2cccc([N+](=O)[O-])c2)c(C)c1S(=O)(=O)N1CCOCC1	79µM	0	0	0	0
O=C1C2CCCCN2C(=O)N1CCCN1CCN(c2ccc(F)cc2)CC1 (centres undefined)	?	0	0	0	0[0.501 µM]

Assay outcomes: PubChem BioAssay, National Center for Advancing Translational Sciences (NCATS)
